In PubChem BioAssay (NCI):
Compounds without any hit were thinned out: in the full panel of roughly 79,000, 15% have a hit. Activity calls are given as the source filed them. No stated cut-off is given here; in the data, active means growth inhibition above about 70%; inactive means the rest.

What was measured:
[1] = NCI Yeast Anticancer Drug Screen. Data for the rad50 strain (AID 155);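 further: 0% = growth of vehicle-only cultures of the same strain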; conditions: S. cerevisiae rad50 strain growth inhibition, stronger effect = higher value
How it was run: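 Yeast carrying a defined DNA repair defect were exposed to test compounds, and growth was compared with vehicle-treated controls to give percent inhibition.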

[2] = NCI Yeast Anticancer Drug Screen. Data for the mec2-1 strain (AID 157); conditions: S. cerevisiae mec2-1 strain, stronger effect = higher value
How it was run: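 Growth inhibition is read against vehicle-treated controls after compound exposure of the mec2-1 yeast strain, which is defective in DNA damage repair or cell cycle control.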

[3] = NCI Yeast Anticancer Drug Screen. Data for the sgs1 mgt1 strain (AID 161);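 further: 0% = growth of cultures given vehicle only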; conditions: S. cerevisiae sgs1 mgt1 strain, stronger effect = higher value
How it was run: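 Growth of a repair-deficient yeast mutant was monitored after compound treatment and expressed as inhibition relative to vehicle-treated cultures.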

[4] = NCI Yeast Anticancer Drug Screen. Data for the cln2 rad14 strain (AID 165);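 further: 0% = growth equal to vehicle treated cultures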; conditions: S. cerevisiae cln2 rad14 strain, stronger effect = higher value
How it was run: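 Growth inhibition, relative to vehicle-treated controls, is the read-out. The test organism is a yeast strain with defined genetic alterations, cln2 rad14.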

[5] = NCI Yeast Anticancer Drug Screen. Data for the bub3 strain (AID 167); conditions: S. cerevisiae bub3 mutant strain, stronger effect = higher value
How it was run: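 Compounds were applied to a genetically altered yeast strain carrying a cell-cycle control defect. Growth inhibition was scored against vehicle-treated controls.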

[6] = NCI Yeast Anticancer Drug Screen. Data for the mlh1 rad18 strain (AID 175); conditions: S. cerevisiae mlh1 rad18 strain growth inhibition, stronger effect = higher value
How it was run: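 Cells of a genetically altered yeast strain, deficient in DNA damage repair, were treated with compound. Their growth was then compared with that of vehicle-treated cultures to give inhibition.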

[7] = at 5.0 µM (retest, dose inferred, filed as 0.5)
[8] = at 50.0 µM (retest, dose inferred, filed as 5.0)

Measured: growth inhibition

C/C=C/CSc1cc(NC(=S)c2ccsc2C)ccc1Cl
active: [1]; [8] 83% | [1]; at 50.0 µM 88.2% | [2]; [8] 82% | [2]; at 50.0 µM 85.8% | [3]; [8] 88% | [3]; at 50.0 µM 91.2% | [4]; [8] 80% | [4]; at 50.0 µM 84.3% | [5]; [8] 88% | [5]; at 50.0 µM 88.6% | [6]; [8] 89% | [6]; at 50.0 µM 86.8%
inactive: [1]; [7] -6% | [2]; [7] -1% | [3]; [7] 43% | [4]; [7] -19% | [5]; [7] -2% | [6]; [7] 6%

COc1ccccc1C1c2cc3c(cc2OC(N2CCOCC2)C1C)OCO3 (stereo not given)
inactive: [1]; [7] 15% | [1]; [8] 18% | [1]; at 50.0 µM 37.2% | [2]; [7] 9% | [2]; [8] 9% | [2]; at 50.0 µM 14.2% | [3]; [7] 26% | [3]; [8] 47% | [3]; at 50.0 µM 26.4% | [4]; [7] 25% | [4]; [8] 56% | [4]; at 50.0 µM 18.3% | [5]; [7] 18% | [5]; [8] 57% | [5]; at 50.0 µM 40.8% | [6]; [7] 9% | [6]; [8] 32% | [6]; at 50.0 µM 59.5%

CN1CCN=C1c1ccc(NC(=O)Nc2ccc(NC(=O)Nc3ccc(C4=NCCN4C)cc3)cc2)cc1
active: [1]; [8] 80% | [1]; at 50.0 µM 84.8% | [2]; [8] 85% | [2]; at 50.0 µM 86.5% | [3]; [8] 74% | [3]; at 50.0 µM 90% | [5]; [8] 83% | [5]; at 50.0 µM 92% | [6]; [8] 83% | [6]; at 50.0 µM 93.8%
inactive: [1]; [7] -1% | [2]; [7] -15% | [3]; [7] -15% | [4]; [7] -10% | [4]; [8] 61% | [4]; at 50.0 µM 50.8% | [5]; [7] -2% | [6]; [7] 1%

CN1CCC(/C=C/c2cccc3ccccc23)CN1 (stereo not given) (tested in a mixture with another compound)
inactive: [1]; [7] 1% | [2]; [7] 18% | [3]; [7] -1% | [4]; [7] 3% | [4]; [8] 27% | [4]; at 50.0 µM 23.2% | [5]; [7] -4% | [5]; [8] 52% | [5]; at 50.0 µM 35.9% | [6]; [7] -1%
active: [1]; [8] 93% | [1]; at 50.0 µM 71.5% | [2]; [8] 71% | [2]; at 50.0 µM 71.3% | [3]; [8] 91% | [3]; at 50.0 µM 79.3% | [6]; [8] 95% | [6]; at 50.0 µM 81.3%

O=c1oc2c3ccc4ccccc4c3n(CCCN3CCCCC3)c2c2ccccc12
inactive: [1]; at 50.0 µM 54.4% | [2]; [7] 17% | [2]; [8] 17% | [3]; [7] 35% | [3]; [8] 35% | [4]; [7] 27% | [4]; [8] 27% | [5]; [7] -4% | [5]; [8] -4% | [6]; [7] -13% | [6]; [8] -13%
active: [1]; [7] 81% | [1]; [8] 81% | [2]; at 50.0 µM 82.8% | [3]; at 50.0 µM 87.4% | [4]; at 50.0 µM 76% | [5]; at 50.0 µM 84.8% | [6]; at 50.0 µM 87.3%

O=C(CCCN1CCC2(CC1)CC(c1ccccc1)OC2=O)c1ccc(F)cc1 (stereo not given)
active: [1]; [8] 76% | [1]; at 50.0 µM 86.3% | [2]; at 50.0 µM 87.9% | [3]; [8] 87% | [3]; at 50.0 µM 94.7% | [4]; [8] 84% | [4]; at 50.0 µM 89.8% | [5]; [8] 90% | [5]; at 50.0 µM 95.2% | [6]; at 50.0 µM 95.9%
inactive: [1]; [7] 48% | [2]; [7] 33% | [2]; [8] 65% | [3]; [7] 44% | [4]; [7] 41% | [5]; [7] 39% | [6]; [7] 34% | [6]; [8] 63%

Cc1ccc(NN)cc1
inactive: [1]; [7] 23% | [2]; [7] 0% | [2]; [8] 69% | [2]; at 50.0 µM 40.7% | [3]; [7] 26% | [3]; [8] 46% | [4]; [7] 4% | [4]; at 50.0 µM 21.1% | [5]; [7] 3% | [5]; at 50.0 µM 52.6% | [6]; [7] 11%
active: [1]; [8] 97% | [1]; at 50.0 µM 83.8% | [3]; at 50.0 µM 70.3% | [4]; [8] 75% | [5]; [8] 96% | [6]; [8] 94% | [6]; at 50.0 µM 80.5%

CCN(CC)c1ccc(N=Nc2ccc(-c3nc4ccc[n+](C)c4s3)cc2)cc1
active: [1]; [7] 99% | [1]; [8] 99% | [1]; at 50.0 µM 89.6% | [2]; [7] 99% | [2]; [8] 99% | [2]; at 50.0 µM 88.8% | [3]; [7] 99% | [3]; [8] 99% | [3]; at 50.0 µM 88.2% | [4]; [7] 100% | [4]; [8] 100% | [4]; at 50.0 µM 88.2% | [5]; [7] 99% | [5]; [8] 99% | [5]; at 50.0 µM 91.1% | [6]; [7] 99% | [6]; [8] 99% | [6]; at 50.0 µM 88.8%

C=C1CC(Cn2cc(Br)c(=O)[nH]c2=O)(c2ccc(Br)cc2)OC1=O (stereo not given)
inactive: [1]; [7] 14% | [2]; [7] 30% | [3]; [7] 29% | [4]; [7] 19% | [5]; [7] 4% | [6]; [7] 40%
active: [1]; [8] 98% | [1]; at 50.0 µM 97.8% | [2]; [8] 98% | [2]; at 50.0 µM 98.7% | [3]; [8] 98% | [3]; at 50.0 µM 97.8% | [4]; [8] 90% | [4]; at 50.0 µM 97.2% | [5]; [8] 97% | [5]; at 50.0 µM 97.2% | [6]; [8] 99% | [6]; at 50.0 µM 98.7%

CC(C)(C)CC(C)(C)NCc1cc(Cl)cc(Cc2cc(Cl)ccc2O)c1O
active: [1]; [8] 97% | [2]; [8] 98% | [3]; [8] 98% | [4]; [8] 94% | [5]; [8] 98% | [6]; [8] 98% | [6]; at 50.0 µM 78.7%
inactive: [1]; [7] 10% | [1]; at 50.0 µM 28.9% | [2]; [7] 9% | [2]; at 50.0 µM 46% | [3]; [7] 8% | [3]; at 50.0 µM 48.7% | [4]; [7] -4% | [4]; at 50.0 µM 16.8% | [5]; [7] 4% | [5]; at 50.0 µM 20.4% | [6]; [7] 19%
